molecular target: CRX (Homo sapiens, UniProt O43186 26-111, E42D); test: PBM; 200 nM protein, PBS; settings: dsDNA, one strand shown
Sequence (O43186 26-111 E42D): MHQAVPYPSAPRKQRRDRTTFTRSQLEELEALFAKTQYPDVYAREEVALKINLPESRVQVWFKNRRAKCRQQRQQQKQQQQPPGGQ

| Sequence | binding signal |
| --- | --- |
| GACAACCA | 8.18 upbm affinity estimate (log intensity, higher = more binding, comparable within an allelic series) |
| GGGATTAC | 13.2 upbm affinity estimate (log intensity, higher = more binding, comparable within an allelic series) |
| GCGCACGC | 8.37 upbm affinity estimate (log intensity, higher = more binding, comparable within an allelic series) |
| CCGGTGCG | 8.24 upbm affinity estimate (log intensity, higher = more binding, comparable within an allelic series) |
| GAAGATTA | 12.8 upbm affinity estimate (log intensity, higher = more binding, comparable within an allelic series) |
| CGCTGCCG | 8.09 upbm affinity estimate (log intensity, higher = more binding, comparable within an allelic series) |
| ACCTCCCA | 8.4 upbm affinity estimate (log intensity, higher = more binding, comparable within an allelic series) |
| TGGATTAA | 13.5 upbm affinity estimate (log intensity, higher = more binding, comparable within an allelic series) |
| CGGATTAA | 13.8 upbm affinity estimate (log intensity, higher = more binding, comparable within an allelic series) |
| AGGATTAA | 13.7 upbm affinity estimate (log intensity, higher = more binding, comparable within an allelic series) |
| CGGGATTA | 13.4 upbm affinity estimate (log intensity, higher = more binding, comparable within an allelic series) |
| ATAATCCC | 13.7 upbm affinity estimate (log intensity, higher = more binding, comparable within an allelic series) |
| AGGATTAC | 13 upbm affinity estimate (log intensity, higher = more binding, comparable within an allelic series) |
| TAATCCTA | 13.4 upbm affinity estimate (log intensity, higher = more binding, comparable within an allelic series) |
| AGTTAATC | 12.7 upbm affinity estimate (log intensity, higher = more binding, comparable within an allelic series) |
| ATAATCCG | 13.8 upbm affinity estimate (log intensity, higher = more binding, comparable within an allelic series) |
| AGATTATC | 13.1 upbm affinity estimate (log intensity, higher = more binding, comparable within an allelic series) |
| CTAATCCC | 13.6 upbm affinity estimate (log intensity, higher = more binding, comparable within an allelic series) |
| ATAGATTA | 12.5 upbm affinity estimate (log intensity, higher = more binding, comparable within an allelic series) |
| ATAATCTC | 13.1 upbm affinity estimate (log intensity, higher = more binding, comparable within an allelic series) |

| Sequence | binding signal |
| --- | --- |
| AGATTAAG | 13 upbm affinity estimate (log intensity, higher = more binding, comparable within an allelic series) |
| AGATTAAT | 12.9 upbm affinity estimate (log intensity, higher = more binding, comparable within an allelic series) |
| GGAGATTA | 13.2 upbm affinity estimate (log intensity, higher = more binding, comparable within an allelic series) |
| TAATCCCA | 13.4 upbm affinity estimate (log intensity, higher = more binding, comparable within an allelic series) |
| CCTCTGAC | 8.28 upbm affinity estimate (log intensity, higher = more binding, comparable within an allelic series) |
| CTGGATTA | 13.1 upbm affinity estimate (log intensity, higher = more binding, comparable within an allelic series) |
| CCTAATCC | 13.6 upbm affinity estimate (log intensity, higher = more binding, comparable within an allelic series) |
| ACGGATTA | 13.5 upbm affinity estimate (log intensity, higher = more binding, comparable within an allelic series) |
| AACTTTAA | 10.2 upbm affinity estimate (log intensity, higher = more binding, comparable within an allelic series) |
| AGAGATTA | 13.1 upbm affinity estimate (log intensity, higher = more binding, comparable within an allelic series) |
| AGGGATTA | 13.7 upbm affinity estimate (log intensity, higher = more binding, comparable within an allelic series) |
| ATAATCCA | 13.3 upbm affinity estimate (log intensity, higher = more binding, comparable within an allelic series) |
| GATTAAGC | 13.1 upbm affinity estimate (log intensity, higher = more binding, comparable within an allelic series) |
| GGATTAAA | 13.6 upbm affinity estimate (log intensity, higher = more binding, comparable within an allelic series) |
| GGATTACC | 13.3 upbm affinity estimate (log intensity, higher = more binding, comparable within an allelic series) |
| AAGGATTA | 13.4 upbm affinity estimate (log intensity, higher = more binding, comparable within an allelic series) |
| GGCTTAAC | 12.6 upbm affinity estimate (log intensity, higher = more binding, comparable within an allelic series) |
| GAGATTAA | 13.1 upbm affinity estimate (log intensity, higher = more binding, comparable within an allelic series) |
| CGTAATCC | 13.2 upbm affinity estimate (log intensity, higher = more binding, comparable within an allelic series) |
| GAGGATTA | 13.6 upbm affinity estimate (log intensity, higher = more binding, comparable within an allelic series) |

molecular target: PITX2 (Homo sapiens, UniProt Q99697 72-157); test: PBM; 200 nM protein, PBS; settings: dsDNA, one strand shown

| Sequence | binding signal |
| --- | --- |
| GACAACCA | 7.92 upbm affinity estimate (log intensity, higher = more binding, comparable within an allelic series) |
| GGGATTAC | 13.1 upbm affinity estimate (log intensity, higher = more binding, comparable within an allelic series) |
| GCGCACGC | 7.91 upbm affinity estimate (log intensity, higher = more binding, comparable within an allelic series) |
| GAAGATTA | 12.4 upbm affinity estimate (log intensity, higher = more binding, comparable within an allelic series) |
| ACCTCCCA | 8.05 upbm affinity estimate (log intensity, higher = more binding, comparable within an allelic series) |
| TGGATTAA | 13.3 upbm affinity estimate (log intensity, higher = more binding, comparable within an allelic series) |
| CGGATTAA | 13.4 upbm affinity estimate (log intensity, higher = more binding, comparable within an allelic series) |
| AGGATTAA | 13.3 upbm affinity estimate (log intensity, higher = more binding, comparable within an allelic series) |
| CGGGATTA | 13.3 upbm affinity estimate (log intensity, higher = more binding, comparable within an allelic series) |
| ATAATCCC | 13.2 upbm affinity estimate (log intensity, higher = more binding, comparable within an allelic series) |
| AGGATTAC | 12.9 upbm affinity estimate (log intensity, higher = more binding, comparable within an allelic series) |
| TAATCCTA | 13.2 upbm affinity estimate (log intensity, higher = more binding, comparable within an allelic series) |
| AGTTAATC | 12.3 upbm affinity estimate (log intensity, higher = more binding, comparable within an allelic series) |
| ATAATCCG | 13.3 upbm affinity estimate (log intensity, higher = more binding, comparable within an allelic series) |
| AGATTATC | 12.5 upbm affinity estimate (log intensity, higher = more binding, comparable within an allelic series) |
| CTAATCCC | 13.4 upbm affinity estimate (log intensity, higher = more binding, comparable within an allelic series) |
| ATAGATTA | 12.3 upbm affinity estimate (log intensity, higher = more binding, comparable within an allelic series) |
| ATAATCTC | 12.7 upbm affinity estimate (log intensity, higher = more binding, comparable within an allelic series) |
| AGATTAAG | 12.6 upbm affinity estimate (log intensity, higher = more binding, comparable within an allelic series) |

| Sequence | binding signal |
| --- | --- |
| AGATTAAT | 12.6 upbm affinity estimate (log intensity, higher = more binding, comparable within an allelic series) |
| GGAGATTA | 12.9 upbm affinity estimate (log intensity, higher = more binding, comparable within an allelic series) |
| TAATCCCA | 13.4 upbm affinity estimate (log intensity, higher = more binding, comparable within an allelic series) |
| CCTCTGAC | 7.92 upbm affinity estimate (log intensity, higher = more binding, comparable within an allelic series) |
| CTGGATTA | 13 upbm affinity estimate (log intensity, higher = more binding, comparable within an allelic series) |
| CCTAATCC | 13.3 upbm affinity estimate (log intensity, higher = more binding, comparable within an allelic series) |
| ACGGATTA | 13.1 upbm affinity estimate (log intensity, higher = more binding, comparable within an allelic series) |
| AGAGATTA | 12.7 upbm affinity estimate (log intensity, higher = more binding, comparable within an allelic series) |
| AGGGATTA | 13.5 upbm affinity estimate (log intensity, higher = more binding, comparable within an allelic series) |
| ATAATCCA | 13 upbm affinity estimate (log intensity, higher = more binding, comparable within an allelic series) |
| GATTAAGC | 12.7 upbm affinity estimate (log intensity, higher = more binding, comparable within an allelic series) |
| GGATTAAA | 13.3 upbm affinity estimate (log intensity, higher = more binding, comparable within an allelic series) |
| GGATTACC | 13.1 upbm affinity estimate (log intensity, higher = more binding, comparable within an allelic series) |
| AAGGATTA | 13.2 upbm affinity estimate (log intensity, higher = more binding, comparable within an allelic series) |
| GGCTTAAC | 12.7 upbm affinity estimate (log intensity, higher = more binding, comparable within an allelic series) |
| GAGATTAA | 12.8 upbm affinity estimate (log intensity, higher = more binding, comparable within an allelic series) |
| CGTAATCC | 13 upbm affinity estimate (log intensity, higher = more binding, comparable within an allelic series) |
| GAGGATTA | 13.1 upbm affinity estimate (log intensity, higher = more binding, comparable within an allelic series) |

molecular target: VAX1 (Homo sapiens, UniProt Q5SQQ9 86-172); test: PBM; 200 nM protein, PBS; settings: dsDNA, one strand shown
Sequence (Q5SQQ9 86-172): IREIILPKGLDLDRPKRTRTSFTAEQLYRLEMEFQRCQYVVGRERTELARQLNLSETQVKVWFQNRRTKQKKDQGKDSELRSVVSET

| Sequence | binding signal |
| --- | --- |
| CCGGTGCG | 7.06 upbm affinity estimate (log intensity, higher = more binding, comparable within an allelic series) |
| CGCTGCCG | 6.84 upbm affinity estimate (log intensity, higher = more binding, comparable within an allelic series) |
| AACTTTAA | 9.82 upbm affinity estimate (log intensity, higher = more binding, comparable within an allelic series) |
